Screening data as filed in PubChem.
Compounds with a hit are over-represented: about 3.4% of the library has one in this group of screens.
FBW7 activator = activators of human E3 ligase FBW7; normalized activity (activation), % at 26.1 µM; Q969H0; AlphaScreen FBW7–phospho-cyclin E peptide binding, activator screen; 650,000 compounds, 0.13% hits; AID 1259310; in the data active = normalized activity above about 1.9%;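 note: purified mutant Fbw7 with reduced substrate affinity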
GPR151 activ = human GPR151 activation | AID 1508602 | PathHunter beta-arrestin GPR151 cells, luminescence | 650,000 compounds, 1% hits | activation, % at 11.2 µM; in the data active = activation above about 4.9%;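 note: 0% = median of compound wells and 100% = cells with positive control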
TEAD-YAP block = TEAD-YAP interaction inhibition; HEK-TIYL cells, TEAD-Gal4/YAP UAS-luciferase luminescence; inhibition, % at 9.12 µM; 640,000 compounds, 1.4% hits; AID 1259422; in the data active = inhibition above about 32%;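 note: 0% = median of test compound wells and 100% = reference inhibitor wells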
MITF primary = blocks human microphthalmia-associated transcription factor. AlphaScreen MITF homodimerization, bead proximity signal. 650,000 compounds, 0.91% hits. inhibition, % at 2.6 µM; in the data active = inhibition above about 50%;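 note: 0% = vehicle wells with protein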
GPR151 conf act = confirmation of human GPR151 activators | 6,700 tested, under 10 active | GPR151 PathHunter beta-arrestin cells, luminescence, 90 min; % of EA-reagent control over plate median | shares compounds with GPR151 activ | activation, % at 11.2 µM;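 active = mean percent activation across replicates above the confirmation screen cutoff of 4.91%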
GPR119 ag = GPR119 activation, counter-screen for GPR151 activators. shares compounds with GPR151 activ. GPR119 PathHunter beta-arrestin cells, luminescence, 90 min; 0 = compound-well median, 100 = enzyme-acceptor control. activation, % at 11.2 µM. 6,700 compounds, 0.3% hits. AID 1508611;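 active = mean percent activation in the counterscreen above 29.09%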;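 note: counterscreen on off-target GPR119 to flag nonselective hits from the GPR151 activator screen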
Numbers without * were called inactive; . = not tested or not shown.

SMILES	FBW7 activator	GPR151 activ	TEAD-YAP block	MITF primary	GPR151 conf act	GPR119 ag
COc1ccc2cc(C(=O)CBr)ccc2c1	0.1	4.8	2.0	15.9	.	.
COc1ccc(-c2nnc(N)o2)cc1OC	0.0	-0.4	2.8	3.1	.	.
Cc1c(NC(=O)CCSc2ccc(Cl)cc2)c(=O)n(-c2ccccc2)n1C	-0.2	5.2*	3.9	-1.2	-0.8	-11.6
S=C(NCc1ccco1)N1CCN(C2CCCCC2)CC1	-0.2	6.1*	-4.1	-0.2	-1.1	-3.5
Cc1cccc(NC(=O)Nc2nnc(N3CCCCC3)s2)c1	-0.1	5.6*	-49.8	4.9	0.1	-2.4
COc1ccccc1-c1nnc2sc(-c3ccc4c(c3)OCCO4)nn12	-0.5	5.7*	52.8*	-10.0	0.7	9.0
Cc1cccc(CN2CCN(C(=O)c3ccccc3F)CC2)c1	-0.1	2.3	6.8	42.8	.	.
O=C1CN(c2ccc(S(=O)(=O)N3CCC(Cc4ccccc4)CC3)cn2)CCN1	0.1	7.3*	-3.8	-1.2	0.6	6.8
CC[n+]1c(C)sc2ccc(C)cc21	0.0	1.2	14.9	0.8	.	.
N#C/C(=C\c1cn(Cc2ccccc2)c2ccccc12)C(=O)NC1CC1	-0.4	5.2*	-36.9	4.6	1.0	10.4
NC(CC(=O)O)c1ccc(F)cc1 (centres undefined)	-0.1	-1.1	-0.6	-2.5	.	.
CC(=O)Nc1ccc(S(=O)(=O)N(C)CCOCc2ccccc2)cc1	0.6	5.4*	7.6	25.1	0.1	-5.9
O=[N+]([O-])c1ccccc1CN1CCC(N2CCN(c3ccccc3F)CC2)CC1	-0.4	-0.7	5.5	47.1	.	.
CC1SCC(=O)N(CC(=O)Nc2ccc(F)cc2)C1=O (centres undefined)	0.1	-1.0	-4.7	0.3	.	.
Cc1ccc(NC(=O)c2ccc(CNc3c(N4CCOCC4)c(=O)c3=O)cc2)cc1F	-0.1	5.0*	-7.5	1.4	0.1	-9.1
COc1ccc(NC(=O)CNC(=O)c2cccc(C)c2)cc1	-0.1	8.1*	-7.7	-4.9	0.6	4.5
CCOc1ccc(S(=O)(=O)N(CC(=O)NCCSc2ccccc2)c2ccccc2)cc1	-0.1	5.7*	7.2	2.8	1.9	20.8
CCNc1nc(C)cc(NCc2ccccc2)n1	-0.1	0.7	-6.7	4.7	.	.
COc1ccc(CCNc2nc(Nc3ccccc3)ncc2C)cc1	0.0	0.5	19.8	-2.9	.	.
CCCCOc1ccc(-c2cc(C(=O)OC)c3ccccc3n2)cc1	-0.1	7.5*	-0.3	2.4	0.1	-9.1
Nc1ccc(S(=O)(=O)NCc2ccncc2)cc1	0.6	-0.5	1.2	-7.6	.	.
COc1cccc(-c2ccc(=O)n(CC(=O)NCc3ccc4c(c3)OCO4)n2)c1	0.2	0.1	-3.2	5.3	.	.
Cc1cccc(NC(=S)NCCN(C)C)c1	0.0	-0.8	6.5	10.0	.	.
CCOc1ncccc1C(=O)Nc1ccc2c(C)cc(=O)oc2c1	0.2	-1.1	-3.4	5.3	.	.
CN(C)S(=O)(=O)c1ccc(C(=O)CSc2n[nH]c(N)n2)cc1	0.0	9.6*	-30.9	0.5	0.1	2.9
SMILES	FBW7 activator	GPR151 activ	TEAD-YAP block	MITF primary	GPR151 conf act	GPR119 ag
CN(C)S(=O)(=O)c1ccc(NC(=O)COc2ccccc2Cl)cc1	0.2	1.2	-4.3	2.4	.	.
CCN(C(=O)CSc1nnc(-c2ccco2)o1)C1CCS(=O)(=O)C1 (centres undefined)	0.1	11.9*	-10.5	-2.7	0.6	4.0
Cc1cncc2c(S(=O)(=O)N3CC[C@H](NC(=O)CN)C3)cccc12	-0.1	6.1*	5.4	8.3	-0.4	-10.6
CCCCCn1c(SCC(=O)OCC)nc2cc(C(=O)NC3CCCCC3)ccc2c1=O	-0.3	5.4*	1.1	-7.5	-0.2	4.1
O=C(Nc1ccc(-c2cn[nH]n2)cc1)C1COc2ccc(Cl)cc2C1 (centres undefined)	0.1	-1.7	28.2	-0.5	.	.
CCOc1ccc(-c2nc(CSCC(=O)NCCCN3CCCC3)c(C)o2)cc1	-0.1	0.5	-2.6	-4.1	.	.
COc1ccc(CNc2nc(Nc3ccc(N4CCOCC4)cc3)nc3nc[nH]c23)cc1	-0.1	1.3	-16.4	0.9	.	.
